# Laboratory results published in PubChem BioAssay.
# For some of these results: Results with a measured potency or affinity are listed apart. Calls of active or inactive are those of the source.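 How the source made its calls, unless noted: active means hit in primary screen, with calcium signal over 5 SD above buffer well mean in both duplicates; inactive means the rest.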
# Assays:
# [1] = tested on: TRPC4 beta (transient receptor potential cation channel C4), mouse; assay: activators of mouse TRPC4 channel, confirmation, cell-based, Fluo4 calcium, HEK293 TRPC4beta/mu-opioid, duplicates, 10 µM (AID 2426;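 active means fluorescence ratio normalized to control raised more than 50% in primary screen plus both repeat runs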;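 on activation: percent rise of integrated ratio over buffer wells lacking compound which define 0%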); conditions: Fluo4 calcium fluorescence, at 10 µM; active compounds read high
# [2] = tested on: transient receptor potential cation channel C4 beta (TRPC4), mouse; assay: activators of mouse TRPC4 channel, confirmation, cell-based, second round, Fluo4, HEK293 TRPC4beta/mu-opioid, 1 µM (AID 2461;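 active means primary screen active and over 50% activation in each of two duplicate runs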;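 on activation: 0% = wells without test compound as baseline of integrated fluorescence ratio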); conditions: Fluo4 calcium fluorescence, at 1 µM; active compounds read high
# [3] = tested on: TRPC4 (transient receptor potential cation channel C4 beta), mouse; assay: positive allosteric modulators of mouse TRPC4, confirmation, cell-based, second round, Fluo-4, HEK293 TRPC4beta/mu-opioid, 1 µM (AID 2554;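 active means primary screen hit whose fluorescence ratio, in both repeats, exceeds the weak agonist control mean by 3 SD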); conditions: DAMGO EC20, Fluo-4 calcium flux, at 1 µM; active compounds read high
# [4] = tested on: TRPC4 beta (transient receptor potential cation channel C4), mouse; assay: positive allosteric modulators of mouse TRPC4, confirmation, cell-based, Fluo-4, HEK293 TRPC4beta/mu-opioid (AID 2555;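 active means primary screen hit whose calcium fluorescence ratio, in both repeats, exceeds the weak agonist control mean by 3 SD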); conditions: DAMGO EC20, Fluo-4 calcium flux, at 10 µM; active compounds read high
# [5] = target: Short transient receptor potential channel 4 (Mus musculus) (UniProt Q9QUQ5); assay: inhibitors of mouse TRPC4 channel, confirmation, cell-based, Fluo4, HEK293 TRPC4beta/mu-opioid (AID 2636;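 active means calcium signal cut by more than 3 SD below the full-agonist control yet still positive, in both repeats and the earlier primary screen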); conditions: DAMGO, Fluo4 calcium flux, at 10 µM; active compounds read high
# [6] = target: Short transient receptor potential channel 4 (Mus musculus) (UniProt Q9QUQ5); assay: inhibitors of mouse TRPC4 channel, confirmation, cell-based, second round, Fluo4, HEK293 TRPC4beta/mu-opioid, 1 µM (AID 2637;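 active means calcium signal ratio cut to more than 3 SD under the fully stimulated control mean yet still positive, in both repeats and the primary screen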); conditions: Fluo4 calcium flux, DAMGO, at 1 µM; active compounds read high
# [7] = target: Short transient receptor potential channel 4 (Mus musculus) (UniProt Q9QUQ5); assay: TRPC4 positive allosteric modulators, dose response, cell-based, HEK293 TRPC4/mu-opioid, Fluo-4 calcium, EC20 DAMGO (AID 434941;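 active means earlier screen potentiator hit that boosts the TRPC4 ion channel at some dose, with a dose response; inactive means no potentiation, no dose response, or not a prior hit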;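 further: calcium entry triggered by an EC20 dose of DAMGO at the co-expressed mu-opioid receptor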)
# [8] = target: Short transient receptor potential channel 4 (Mus musculus) (UniProt Q9QUQ5); assay: mouse TRPC4 channel inhibitors, dose response, cell-based, HEK293 TRPC4/mu-opioid, Fluo-4 calcium (AID 434942;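 active means primary screen inhibitor hit that blocks the TRPC4 channel at some tested dose, yielding a dose curve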)
# [9] = target: Short transient receptor potential channel 6 (Mus musculus) (UniProt Q61143); assay: inhibition of mouse TRPC6 channel, confirmation, selectivity assay for TRPC4 inhibitor project, cell-based, HEK293, membrane potential dye, duplicate (AID 434948;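 active means active in primary screen and both duplicates, each dropping signal beyond three positive-control SD with fluorescence still positive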); conditions: HEK293 TRPC6, membrane potential dye fluorescence, at 10 µM, stimulated with maximal-effect acetylcholine; active compounds read high
# [10] = target: Short transient receptor potential channel 6 (Mus musculus) (UniProt Q61143); assay: activation of mouse TRPC6 channel, confirmation, selectivity assay for TRPC4 activator project, cell-based, HEK293, membrane potential dye, duplicate (AID 434950;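 active means membrane potential signal rise above negative control mean plus 3 SD in both duplicates, also active in the earlier TRPC4 screen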;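 on activation: 0% = buffer only wells and 100% = acetylcholine maximal-effect wells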); conditions: HEK293 TRPC6, membrane potential fluorescence, at 10 µM; active compounds read high
# [11] = target: Short transient receptor potential channel 6 (Mus musculus) (UniProt Q61143); assay: TRPC6 potentiation by TRPC4 potentiator hits, confirmation, selectivity assay for TRPC4 potentiator project, HEK293 cells, membrane potential dye, duplicate (AID 434952;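 active means compound raising the membrane signal above positive-control mean plus 3 SD in both repeats, and a primary screen hit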); conditions: HEK293 TRPC6, membrane potential dye fluorescence, at 10 µM, maximal acetylcholine added after compound; active compounds read high
# [12] = target: Short transient receptor potential channel 4 (Mus musculus) (UniProt Q9QUQ5); assay: calcium flux activators in TRPC4/5HT1a cells, counter-screen for TRPC4 activator project, cell-based, second counter screen, HEK293 TRPC4/5HT1a, Fluo-4 (AID 434977;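 active means calcium signal rise above buffer-control mean plus 5 SD in both duplicates, and also a hit in the primary screen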;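 on activation: plate controls were assay buffer for no effect and maximal serotonin response for full effect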); conditions: Fluo-4 calcium flux, at 10 µM; active compounds read high
# [13] = calcium flux inhibitors in TRPC4/5HT1a cells, confirmation, counter-screen for TRPC4 inhibitor project, cell-based, second counter screen, HEK293 TRPC4/5HT1a, Fluo-4 (AID 434978;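 active means primary screen active whose calcium signal fell more than 3 SD beyond the full-serotonin control mean in both duplicate plates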;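 further: serotonin given first at submaximal then at maximal dose after compound preincubation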); conditions: Fluo-4 calcium flux, at 10 µM, serotonin added to trigger calcium flux; active compounds read high
# [14] = tested on: TRPC4 (mouse), co-expressed with 5HT1a in HEK293; assay: calcium flux potentiators in TRPC4/5HT1a cells, confirmation, counter-screen for TRPC4 potentiator project, cell-based, second counter screen, HEK293 TRPC4/5HT1a, Fluo-4 (AID 434979;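 active means signal rise over 3 SD above mean of control wells given weak agonist, in both repeats and first screen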); conditions: Fluo-4 calcium flux, at 10 µM, serotonin added at its EC20 dose; active compounds read high
# [15] = calcium flux activation in mu-opioid HEK293 cells, confirmation, counter-screen for TRPC4 activator project, cell-based, HEK293 mu-opioid receptor line (AID 449723); conditions: Fluo-4 calcium fluorescence, at 10 µM; active compounds read high;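 further: counter screen cells carry the mu-opioid receptor alone and lack TRPC4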
# [16] = calcium flux enhancement in mu-opioid HEK293 cells, confirmation, counter-screen for TRPC4 allosteric potentiator project, cell-based, HEK293 mu-opioid receptor line (AID 449724;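 active means calcium signal rise more than 3 SD above the low-dose agonist control mean, in both duplicate plates and the primary screen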); conditions: Fluo-4 calcium flux, at 10 µM, compound added before EC20 DAMGO stimulus; active compounds read high
# Short transient receptor potential channel 6 (Mus musculus), sequence (Q61143 whole entry, looked up): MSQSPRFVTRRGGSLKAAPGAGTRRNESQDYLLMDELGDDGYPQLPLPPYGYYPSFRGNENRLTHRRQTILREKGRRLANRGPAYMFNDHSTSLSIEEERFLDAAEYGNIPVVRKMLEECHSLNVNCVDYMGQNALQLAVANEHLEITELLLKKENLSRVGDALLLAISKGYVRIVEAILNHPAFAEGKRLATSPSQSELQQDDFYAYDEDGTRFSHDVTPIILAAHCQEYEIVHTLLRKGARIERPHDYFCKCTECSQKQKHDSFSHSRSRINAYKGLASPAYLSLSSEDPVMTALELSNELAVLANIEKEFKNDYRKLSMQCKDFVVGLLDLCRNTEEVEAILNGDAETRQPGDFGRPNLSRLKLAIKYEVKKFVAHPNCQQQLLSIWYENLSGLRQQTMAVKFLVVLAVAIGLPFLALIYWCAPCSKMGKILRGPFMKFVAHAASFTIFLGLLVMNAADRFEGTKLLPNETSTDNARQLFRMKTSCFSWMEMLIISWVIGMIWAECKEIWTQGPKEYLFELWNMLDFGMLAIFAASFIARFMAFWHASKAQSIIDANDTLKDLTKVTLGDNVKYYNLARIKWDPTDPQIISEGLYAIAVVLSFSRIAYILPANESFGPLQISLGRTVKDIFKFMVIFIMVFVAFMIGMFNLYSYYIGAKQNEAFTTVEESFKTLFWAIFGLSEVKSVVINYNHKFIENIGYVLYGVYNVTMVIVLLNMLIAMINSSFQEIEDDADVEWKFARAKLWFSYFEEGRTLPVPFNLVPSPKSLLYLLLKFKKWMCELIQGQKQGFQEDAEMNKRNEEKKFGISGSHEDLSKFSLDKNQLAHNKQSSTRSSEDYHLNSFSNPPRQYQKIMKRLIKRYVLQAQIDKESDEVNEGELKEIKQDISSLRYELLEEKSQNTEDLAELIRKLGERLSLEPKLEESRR
# Short transient receptor potential channel 4 (Mus musculus), sequence (Q9QUQ5 whole entry, looked up): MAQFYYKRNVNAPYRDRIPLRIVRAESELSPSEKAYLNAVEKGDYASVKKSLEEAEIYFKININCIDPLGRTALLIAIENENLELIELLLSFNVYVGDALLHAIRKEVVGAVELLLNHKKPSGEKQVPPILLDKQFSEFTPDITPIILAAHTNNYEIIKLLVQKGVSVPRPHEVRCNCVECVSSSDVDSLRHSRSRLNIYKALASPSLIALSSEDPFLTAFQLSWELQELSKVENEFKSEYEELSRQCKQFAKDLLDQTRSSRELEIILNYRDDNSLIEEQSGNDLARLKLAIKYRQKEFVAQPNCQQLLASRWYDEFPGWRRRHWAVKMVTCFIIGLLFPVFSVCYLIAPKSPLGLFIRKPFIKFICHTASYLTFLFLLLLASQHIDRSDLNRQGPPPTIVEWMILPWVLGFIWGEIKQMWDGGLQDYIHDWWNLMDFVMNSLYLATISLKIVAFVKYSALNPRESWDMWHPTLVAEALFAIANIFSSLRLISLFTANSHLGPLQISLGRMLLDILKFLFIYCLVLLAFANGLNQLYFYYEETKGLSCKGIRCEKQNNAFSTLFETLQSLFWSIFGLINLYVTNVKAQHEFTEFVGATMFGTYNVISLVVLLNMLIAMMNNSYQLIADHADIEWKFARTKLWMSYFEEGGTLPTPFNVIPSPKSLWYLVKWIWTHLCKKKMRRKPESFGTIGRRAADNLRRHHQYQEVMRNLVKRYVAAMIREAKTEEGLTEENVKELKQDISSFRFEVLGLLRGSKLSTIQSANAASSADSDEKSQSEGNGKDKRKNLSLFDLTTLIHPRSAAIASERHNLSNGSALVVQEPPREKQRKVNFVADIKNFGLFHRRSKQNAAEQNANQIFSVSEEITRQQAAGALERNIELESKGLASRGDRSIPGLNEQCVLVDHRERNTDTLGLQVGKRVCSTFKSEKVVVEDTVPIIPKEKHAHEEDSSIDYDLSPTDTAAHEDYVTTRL
compound,measurement,setting,value
Cn1c(=O)c2c(nc(CN3CCc4ccccc4C3)n2Cc2ccccc2F)n(C)c1=O,activation,[1],221% (active)
same,outcome,[2],inactive
same,outcome,[3],inactive
same,outcome,[4],inactive
same,outcome,[5],inactive
same,outcome,[6],inactive
same,outcome,[7],inactive
same,outcome,[8],inactive
same,outcome,[9],inactive
same,outcome,[10],inactive
same,outcome,[11],inactive
same,outcome,[12],inactive
same,outcome,[13],inactive
same,outcome,[14],inactive
same,outcome,[15],inactive
same,outcome,[16],inactive
CC1CC(C)CN(CCCNC(=O)Cn2cccc2C(=O)c2ccccc2)C1 (stereo unspecified),activation,[1],162% (active)
same,activation,[2],98% (active)
same,outcome,[3],inactive
same,outcome,[4],inactive
same,outcome,[5],inactive
same,outcome,[6],inactive
same,outcome,[7],inactive
same,outcome,[8],inactive
same,outcome,[9],inactive
same,activation,[10],50.5% (active)
same,outcome,[11],inactive
same,activation,[12],62.1% (active)
same,outcome,[13],inactive
same,outcome,[14],inactive
same,outcome,[15],inactive
same,outcome,[16],inactive
COC(=O)NCC(c1ccc2c(c1)OCO2)N1CCN(c2ccccc2)CC1 (stereo unspecified),activation,[1],201% (active)
same,activation,[2],99% (active)
same,outcome,[3],inactive
same,outcome,[4],inactive
same,outcome,[5],inactive
same,outcome,[6],inactive
same,outcome,[7],inactive
same,outcome,[8],inactive
same,outcome,[9],inactive
same,activation,[10],33% (active)
same,outcome,[11],inactive
same,outcome,[12],inactive
same,outcome,[13],inactive
same,outcome,[14],inactive
same,outcome,[15],inactive
same,outcome,[16],inactive
COc1cccc(C(=O)NC2CCCN(C3Cc4ccccc4C3)C2)c1OC (stereo unspecified),activation,[1],132% (active)
same,outcome,[2],inactive
same,outcome,[3],inactive
same,outcome,[4],inactive
same,outcome,[5],inactive
same,outcome,[6],inactive
same,outcome,[7],inactive
same,outcome,[8],inactive
same,outcome,[9],inactive
same,activation,[10],57.5% (active)
same,outcome,[11],inactive
same,activation,[12],82.8% (active)
same,outcome,[13],inactive
same,outcome,[14],inactive
same,outcome,[15],inactive
same,outcome,[16],inactive
CN(C)CCCN(C(=O)c1ccc(S(=O)(=O)N2CCc3ccccc3C2)cc1)c1nc2ccc(F)cc2s1,outcome,[1],inactive
same,outcome,[2],inactive
same,outcome,[3],inactive
same,outcome,[4],inactive
same,outcome,[5],inactive
same,outcome,[6],inactive
same,outcome,[7],inactive
same,outcome,[8],inactive
same,outcome,[9],inactive
same,outcome,[10],inactive
same,outcome,[11],inactive
same,outcome,[12],inactive
same,outcome,[13],inactive
same,outcome,[14],inactive
same,outcome,[15],inactive
same,outcome,[16],inactive
CCN1CCN(c2ccc(S(=O)(=O)N3CCCCC3)cc2NC(=O)c2cccc(Cl)c2)CC1,activation,[1],63% (active)
same,outcome,[2],inactive
same,potentiation,[3],9% (active)
same,potentiation,[4],7% (active)
same,outcome,[5],inactive
same,outcome,[6],inactive
same,outcome,[7],inactive
same,outcome,[8],inactive
same,outcome,[9],inactive
same,outcome,[10],inactive
same,outcome,[11],inactive
same,activation,[12],17.8% (active)
same,outcome,[13],inactive
same,potentiation,[14],14.7% (active)
same,outcome,[15],inactive
same,outcome,[16],inactive
CCOC(=O)C1(CC2CC2)CCN(Cc2cnc(-c3ccccc3C)nc2)CC1,outcome,[1],inactive
same,outcome,[2],inactive
same,outcome,[3],inactive
same,outcome,[4],inactive
same,outcome,[5],inactive
same,outcome,[6],inactive
same,outcome,[7],inactive
same,outcome,[8],inactive
same,outcome,[9],inactive
same,activation,[10],59.5% (active)
same,outcome,[11],inactive
same,outcome,[12],inactive
same,outcome,[13],inactive
same,outcome,[14],inactive
same,outcome,[15],inactive
same,outcome,[16],inactive
CN1CCCC(OC(=O)c2cc(Br)ccc2Cl)C1 (stereo unspecified),activation,[1],116% (active)
same,activation,[2],87% (active)
same,outcome,[3],inactive
same,outcome,[4],inactive
same,outcome,[5],inactive
same,outcome,[6],inactive
same,outcome,[7],inactive
same,outcome,[8],inactive
same,outcome,[9],inactive
same,activation,[10],47% (active)
same,outcome,[11],inactive
same,activation,[12],43.7% (active)
same,outcome,[13],inactive
same,outcome,[14],inactive
same,outcome,[15],inactive
same,outcome,[16],inactive
O=C(NC(=S)NNC(=O)c1cccs1)c1ccc(Br)o1,activation,[1],202% (active)
same,outcome,[2],inactive
same,outcome,[3],inactive
same,outcome,[4],inactive
same,outcome,[5],inactive
same,outcome,[6],inactive
same,outcome,[7],inactive
same,outcome,[8],inactive
same,outcome,[9],inactive
same,outcome,[10],inactive
same,outcome,[11],inactive
same,activation,[12],117% (active)
same,outcome,[13],inactive
same,outcome,[14],inactive
same,activation,[15],28.6% (active)
same,outcome,[16],inactive
Cc1ccc(-n2cc(CNC(C)c3cnn(C)c3C)c(-c3ccc(F)cc3)n2)cc1 (stereo unspecified),activation,[1],195% (active)
same,activation,[2],86% (active)
same,outcome,[3],inactive
same,outcome,[4],inactive
same,outcome,[5],inactive
same,outcome,[6],inactive
same,outcome,[7],inactive
same,outcome,[8],inactive
same,outcome,[9],inactive
same,activation,[10],30.5% (active)
same,outcome,[11],inactive
same,outcome,[12],inactive
same,outcome,[13],inactive
same,outcome,[14],inactive
same,outcome,[15],inactive
same,outcome,[16],inactive
Cc1onc(-c2ccccc2)c1C(=O)NNC(=S)NC(=O)c1ccc2c(c1)OCO2,activation,[1],55% (active)
same,outcome,[2],inactive
same,outcome,[3],inactive
same,outcome,[4],inactive
same,outcome,[5],inactive
same,outcome,[6],inactive
same,outcome,[7],inactive
same,outcome,[8],inactive
same,outcome,[9],inactive
same,outcome,[10],inactive
same,outcome,[11],inactive
same,activation,[12],56.5% (active)
same,outcome,[13],inactive
same,outcome,[14],inactive
same,outcome,[15],inactive
same,outcome,[16],inactive
CCOc1ncccc1C(=O)NCC(c1ccccc1)N(C)C (stereo unspecified),activation,[1],155% (active)
same,outcome,[2],inactive
same,outcome,[3],inactive
same,outcome,[4],inactive
same,outcome,[5],inactive
same,outcome,[6],inactive
same,outcome,[7],inactive
same,outcome,[8],inactive
same,outcome,[9],inactive
same,activation,[10],61% (active)
same,outcome,[11],inactive
same,outcome,[12],inactive
same,outcome,[13],inactive
same,outcome,[14],inactive
same,outcome,[15],inactive
same,outcome,[16],inactive
CN(CCOc1ccc(Br)cc1)CC(O)c1ccccc1 (stereo unspecified),activation,[1],71% (active)
same,outcome,[2],inactive
same,outcome,[3],inactive
same,outcome,[4],inactive
same,outcome,[5],inactive
same,outcome,[6],inactive
same,outcome,[7],inactive
same,outcome,[8],inactive
same,outcome,[9],inactive
same,activation,[10],41.5% (active)
same,outcome,[11],inactive
same,activation,[12],12.6% (active)
same,outcome,[13],inactive
same,outcome,[14],inactive
same,outcome,[15],inactive
same,outcome,[16],inactive
CN1CCN(c2ccc(NC(=O)COc3cccc4ccccc34)cc2)CC1,activation,[1],135% (active)
same,outcome,[2],inactive
same,outcome,[3],inactive
same,outcome,[4],inactive
same,outcome,[5],inactive
same,outcome,[6],inactive
same,outcome,[7],inactive
same,outcome,[8],inactive
same,outcome,[9],inactive
same,outcome,[10],inactive
same,outcome,[11],inactive
same,outcome,[12],inactive
same,outcome,[13],inactive
same,outcome,[14],inactive
same,outcome,[15],inactive
same,outcome,[16],inactive
CCCN1CCN(C(=O)Cn2c(=O)oc3cc(S(=O)(=O)NCc4ccccc4)ccc32)CC1,activation,[1],168% (active)
same,outcome,[2],inactive
same,outcome,[3],inactive
same,outcome,[4],inactive
same,outcome,[5],inactive
same,outcome,[6],inactive
same,outcome,[7],inactive
same,outcome,[8],inactive
same,outcome,[9],inactive
same,outcome,[10],inactive
same,outcome,[11],inactive
same,activation,[12],26.3% (active)
same,outcome,[13],inactive
same,outcome,[14],inactive
same,outcome,[15],inactive
same,outcome,[16],inactive
CCC(=O)N1CCc2cc(Br)cc(S(=O)(=O)NCCCN(C)Cc3ccccc3)c21,activation,[1],116% (active)
same,activation,[2],65% (active)
same,outcome,[3],inactive
same,outcome,[4],inactive
same,outcome,[5],inactive
same,outcome,[6],inactive
same,outcome,[7],inactive
same,outcome,[8],inactive
same,outcome,[9],inactive
same,activation,[10],55% (active)
same,outcome,[11],inactive
same,activation,[12],33.1% (active)
same,outcome,[13],inactive
same,potentiation,[14],26.2% (active)
same,outcome,[15],inactive
same,outcome,[16],inactive
